Assay results reported in PubChem BioAssay AID1159580 (chemical genetic matrix, 2015).
Several values for one entry are separate records, joined by “and”; a condition that tells them apart may be missing. Identical values can stand only once. The campaign covered roughly 5,500 compounds. About 2,000 (36%) were called active. Not shown: some 18% with an inconclusive outcome. Cut-off read from the data, not from the text of the source: active = normalized growth mostly below about 0.91 (no sharp cut-off); inconclusive = no clear call, values can overlap the other calls; inactive = mostly above about 0.92. The list shows a part of the results.

Assay: chemical genetic growth profiling, strain panel (AID 1159580);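 note: tested at 20 µM; growth read once vehicle control cultures reached saturation at 30 °C; 1 = growth at the plate median or of vehicle wells; lower values mean less growth of the strain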
Conditions: S. cerevisiae deletion strains, growth OD

Measured: normalized growth

CCCCOC(=O)c1ccc(N)cc1
0.637 (active) and 0.942 (inactive): locus YHR030C, strain SLT2, stronger effect = lower value
0.511 (active) and 0.971 (inactive): locus YJL095W, strain BCK1, stronger effect = lower value
inactive: locus YAL013W, strain DEP1, stronger effect = lower value 0.974 | locus YAL021C, strain ccr4, stronger effect = lower value 0.909 | locus YBR021W, strain FUR4, stronger effect = lower value 0.948 | locus YBR229C, strain ROT2, stronger effect = lower value 0.993 | locus YCL029C, strain bik1, stronger effect = lower value 0.948 | locus YDL005C, strain med2, stronger effect = lower value 0.949 | locus YDL035C, strain GPR1, stronger effect = lower value 0.951 | locus YDL074C, strain BRE1, stronger effect = lower value 0.869 | locus YDL101C, strain DUN1, stronger effect = lower value 0.975 | locus YDL134C, strain PPH21, stronger effect = lower value 0.969 | locus YDL185W, strain tfp1, stronger effect = lower value 0.959 | locus YDR069C, strain doa4, stronger effect = lower value 0.916 | locus YDR150W, strain NUM1, stronger effect = lower value 0.988 | locus YDR195W, strain ref2 1.14 | locus YDR334W, strain swr1, stronger effect = lower value 0.914 | locus YEL037C, strain rad23, stronger effect = lower value 0.928 | locus YEL061C, strain CIN8, stronger effect = lower value 0.974 | locus YER110C, stronger effect = lower value 0.922 | locus YER155C, strain BEM2, stronger effect = lower value 0.969 | locus YER167W, strain BCK2, stronger effect = lower value 0.906 | locus YFR010W, strain ubp6, stronger effect = lower value 0.924 | locus YGL078C, strain dbp3, stronger effect = lower value 0.96 | locus YGL167C, strain pmr1, stronger effect = lower value 0.927 | locus YGL248W, strain PDE1, stronger effect = lower value 0.996 | locus YGR078C, strain PAC10, stronger effect = lower value 0.89 | locus YHR013C, strain ard1, stronger effect = lower value 0.856 | locus YHR079C, strain IRE1 (second series), stronger effect = lower value 0.935 | locus YHR079C, strain IRE1, stronger effect = lower value 0.993 | locus YHR094C, strain hxt1, stronger effect = lower value 0.961 | locus YHR129C, strain ARP1, stronger effect = lower value 0.984 | locus YHR200W, strain rpn10, stronger effect = lower value 0.933 | locus YIL066C, strain RNR3, stronger effect = lower value 0.925 | locus YIL073C, strain SPO22, stronger effect = lower value 0.85 | locus YIL125W, strain kgd1, stronger effect = lower value 0.967 | locus YIR030C, strain dcg1, stronger effect = lower value 0.946 | locus YJL115W, strain asf1, stronger effect = lower value 0.907 | locus YJL134W, strain LCB3, stronger effect = lower value 0.985 | locus YJL168C, strain set2, stronger effect = lower value 0.953 | locus YJL187C, strain SWE1 (second series), stronger effect = lower value 0.93 | locus YJR043C, strain POL32, stronger effect = lower value 0.871 | locus YJR066W, strain TOR1, stronger effect = lower value 0.949
active: locus YAL026C, strain drs2, stronger effect = lower value 0.603 | locus YAL030W, strain snc1, stronger effect = lower value 0.908 | locus YBL061C, strain skt5, stronger effect = lower value 0.71 | locus YBR009C, strain hhf1, stronger effect = lower value 0.849 | locus YBR023C, strain chs3, stronger effect = lower value 0.729 | locus YBR171W, strain sec66, stronger effect = lower value 0.884 | locus YBR231C, strain swc5, stronger effect = lower value 0.821 | locus YBR279W, strain paf1, stronger effect = lower value 0.897 | locus YCL011C, strain gbp2, stronger effect = lower value 0.891 | locus YCL016C, strain dcc1, stronger effect = lower value 0.86 | locus YCL069W, strain vba3, stronger effect = lower value 0.886 | locus YCR088W, strain abp1, stronger effect = lower value 0.862 | locus YDL040C, strain nat1, stronger effect = lower value 0.932 | locus YDL192W, strain arf1, stronger effect = lower value 0.886 | locus YDR001C, strain nth1, stronger effect = lower value 0.904 | locus YDR101C, strain arx1, stronger effect = lower value 0.898 | locus YDR137W, strain rgp1, stronger effect = lower value 0.453 | locus YDR159W, strain sac3, stronger effect = lower value 0.751 | locus YDR162C, strain NBP2, stronger effect = lower value 0.801 | locus YDR297W, strain sur2, stronger effect = lower value 0.92 | locus YDR318W, strain mcm21, stronger effect = lower value 0.897 | locus YDR335W, strain msn5, stronger effect = lower value 0.858 | locus YDR388W, stronger effect = lower value 0.911 | locus YDR392W, strain spt3, stronger effect = lower value 0.484 | locus YDR502C, strain sam2, stronger effect = lower value 0.911 | locus YEL003W, strain gim4, stronger effect = lower value 0.888 | locus YEL061C, strain CIN8 (second series), stronger effect = lower value 0.895 | locus YER015W, strain faa2, stronger effect = lower value 0.864 | locus YER016W, strain bim1, stronger effect = lower value 0.877 | locus YER111C, strain swi4, stronger effect = lower value 0.896 | locus YER155C, strain BEM2 (second series), stronger effect = lower value 0.203 | locus YGL086W, strain mad1, stronger effect = lower value 0.927 | locus YGL173C, strain kem1, stronger effect = lower value 0.876 | locus YGL227W, strain vid30, stronger effect = lower value 0.893 | locus YGL240W, strain doc1, stronger effect = lower value 0.666 | locus YGL253W, strain hxk2, stronger effect = lower value 0.869 | locus YGR135W, strain pre9, stronger effect = lower value 0.865 | locus YGR229C, strain SMI1, stronger effect = lower value 0.608 | locus YGR252W, strain gcn5, stronger effect = lower value 0.743 | locus YHR027C, strain rpn1, stronger effect = lower value 0.908 | locus YHR142W, strain chs7, stronger effect = lower value 0.495 | locus YJL092W, strain hpr5, stronger effect = lower value 0.872 | locus YJL095W, strain BCK1 (second series), stronger effect = lower value 0.278 | locus YJL129C, strain trk1, stronger effect = lower value 0.769 | locus YJL154C, strain vps35, stronger effect = lower value 0.906 | locus YJL164C, strain tpk1, stronger effect = lower value 0.871 | locus YJL166W, strain qcr8, stronger effect = lower value 0.825 | locus YJL187C, strain SWE1, stronger effect = lower value 0.919
